Measurements as given in PubChem BioAssay (NCATS).
Records with an inconclusive call do not appear. Where a call stands in place of a potency, no number is given. Activity calls are given as the source filed them. Unless noted, the call rests on the fitted dose curve; in most records, active means well fitted curve in the direction sought with a large enough effect; inconclusive means small, poorly fitted or top-dose-only effect, or another doubt; inactive means no such curve, though single readings can be large; an effect the other way counts as inactive or inconclusive.

Legend:
[1] = molecular target: Cytochrome P450 2C9 (Homo sapiens) (UniProt P11712); assay: Cytochrome P450 family 2 subfamily C member 9 (CYP2C9) small molecule antagonists: luciferase biochemical (cell-free) qHTS assay (AID 1645842; active means well fitted curve in the direction sought with a large enough effect in the repeat runs; an effect the other way counts as inactive or inconclusive; further: potency means the concentration at half of the fitted maximal effect; nearly all actives have a fitted effect of over 55% in size)
Sequence of Cytochrome P450 2C9 (Homo sapiens) (P11712 whole entry, looked up): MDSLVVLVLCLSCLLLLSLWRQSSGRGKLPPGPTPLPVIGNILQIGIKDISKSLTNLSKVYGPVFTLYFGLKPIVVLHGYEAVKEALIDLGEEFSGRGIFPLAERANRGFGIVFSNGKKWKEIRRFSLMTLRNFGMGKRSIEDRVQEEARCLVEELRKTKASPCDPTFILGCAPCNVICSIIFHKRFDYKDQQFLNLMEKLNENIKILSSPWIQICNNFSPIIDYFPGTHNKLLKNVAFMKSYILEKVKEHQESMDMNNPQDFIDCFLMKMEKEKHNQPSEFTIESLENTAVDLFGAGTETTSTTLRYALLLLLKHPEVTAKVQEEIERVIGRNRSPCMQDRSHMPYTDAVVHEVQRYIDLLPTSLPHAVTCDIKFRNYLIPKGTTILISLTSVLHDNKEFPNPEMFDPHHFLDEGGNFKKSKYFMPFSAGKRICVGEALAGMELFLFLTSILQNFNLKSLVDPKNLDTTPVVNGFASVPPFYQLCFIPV
Procedure, shortened: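 Luminescence, after 20 min with luciferin detection reagent, reflected CYP2C9 turnover during a 1 h NADPH-driven reaction at 37C. Enzyme-substrate mix contained 0.4% bovine serum albumin and was preincubated with compound 10 min at room temperature.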

[2] = Primary qHTS for inhibitors of nuclear receptor binding SET domain protein 2 (NSD2) in an isogenic RCH-ACV NSD2 p.E1099K mutant (9B) (AID 1645876); further: nearly all actives have a fitted effect of over 70% in size; further: potency means the concentration at half of the fitted maximal effect
[3] = molecular target: Glutathione peroxidase 1 (Homo sapiens) (UniProt P07203); assay: Primary qHTS Assay for Inhibitors of Recombinant Selenoprotein Glutathione Peroxidase 1 (GPX1) (AID 1845191); further: nearly all actives have a fitted effect of over 65% in size
Sequence of Glutathione peroxidase 1 (Homo sapiens) (P07203 whole entry, looked up): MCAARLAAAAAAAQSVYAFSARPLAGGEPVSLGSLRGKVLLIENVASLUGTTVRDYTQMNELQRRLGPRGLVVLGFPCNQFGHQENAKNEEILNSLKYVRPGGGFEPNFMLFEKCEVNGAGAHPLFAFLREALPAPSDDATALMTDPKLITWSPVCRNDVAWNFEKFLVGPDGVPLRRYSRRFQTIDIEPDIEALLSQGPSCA
Procedure, shortened: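 GR-coupled assay: compounds preincubated 30 min at room temperature with GPX1, then reaction started with CHP; final 10 nM GPX1, 1 mM GSH, 0.5 mM CHP, 0.5 mM NADPH, 100 nM GR, 0.01% BSA, pH 7.5 Tris buffer. NADPH fluorescence (340/450 nm) read at 0 and 15 min.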

[4] = molecular target: Phospholipid hydroperoxide glutathione peroxidase GPX4 (Homo sapiens) (UniProt P36969); assay: Primary qHTS Assay for Inhibitors of Recombinant Selenoprotein Glutathione Peroxidase 4 (GPX4) (AID 1845192); further: nearly all actives have a fitted effect of over 65% in size; further: potency means the concentration at half of the fitted maximal effect
Sequence of Phospholipid hydroperoxide glutathione peroxidase GPX4 (Homo sapiens) (P36969 whole entry, looked up): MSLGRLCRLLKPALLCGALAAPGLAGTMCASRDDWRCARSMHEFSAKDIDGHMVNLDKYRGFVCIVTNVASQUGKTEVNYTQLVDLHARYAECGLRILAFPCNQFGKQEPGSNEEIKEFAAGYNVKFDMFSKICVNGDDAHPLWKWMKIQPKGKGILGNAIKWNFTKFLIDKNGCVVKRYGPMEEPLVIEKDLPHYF
Procedure, shortened: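 GR-coupled assay: recombinant GPX4 preincubated 30 min with compound at room temperature; final 200 nM GPX4, 1 mM GSH, 0.5 mM cumene hydroperoxide, 0.5 mM NADPH, 100 nM GR, 0.01% BSA, pH 7.5 Tris. NADPH fluorescence (340/450 nm) read at 0 and 15 min.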

[5] = molecular target: Luciferin 4-monooxygenase (Photinus pyralis) (UniProt P08659); assay: Primary firefly luciferase (FLuc) qHTS assay for identification of artifact compounds. (AID 1845220); further: nearly all actives have a fitted effect of over 60% in size
Procedure, shortened: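 Enzymatic FLuc inhibition assay: compounds pre-exposed to luciferin/ATP (10 uM each) for 15 min, then purified P. pyralis enzyme at 10 nM added. Read-out: luminescence at 5 min.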

[6] = Primary fluorescence-based thiol-reactive (MSTI) qHTS assay for identification of artifact compounds. (AID 1845221);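 further: thiol-reactive compounds lower the probe fluorescence signal; nearly all actives have a fitted effect of over 65% in size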
Procedure, shortened: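 Curve-fitted percent inhibition (4-parameter Hill) derived from fluorescence, Ex 525/Em 598 nm, scaled with Acetyl-MSTI and MSTI; 1 h incubation at room temperature.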

[7] = Primary qHTS for inhibitors of nuclear receptor binding SET domain protein 2 (NSD2) in an RCH-ACV wild type WT cells (2C) (AID 1645877); further: nearly all actives have a fitted effect of over 70% in size; further: potency means the concentration at half of the fitted maximal effect
[8] = NCATS anti-infectives library activity on HEK293 viability as a counter-qHTS vs the C. elegans viability qHTS (AID 1745854); further: potency means the concentration at half of the fitted maximal effect
Procedure, shortened: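 HEK293 cells, 1500 per well, exposed 24 hr at 37C in 5% CO2 to compounds in a 1:5 titration, up to 41.7 uM final. Viability read as CellTiter-Glo luminescence after 10 min at room temperature.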

[9] = NCATS anti-infectives library activity on the primary C. elegans qHTS viability assay (AID 1745855; calls by dose curve)
Procedure, shortened: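 Viability is taken from GFP fluorescence of PE254-GFP-FLuc C. elegans imaged by laser cytometry over 7 days. Ten L1 worms per well grow at 21 °C on TOP10 E. coli capsules with titrated compound; levamisole marks toxicity.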

[10] = molecular target: Catechol O-methyltransferase (Homo sapiens) (UniProt P21964); assay: Confirmatory Screen for Target Class Profiling of Small Molecule Inhibitors of Methyltransferases (AID 1745852; calls by dose curve); settings: MTase-Glo luminescence, SAH detection, recombinant enzyme; measured here: COMT max response; stronger effect = lower value
Sequence of Catechol O-methyltransferase (Homo sapiens) (P21964 whole entry, looked up): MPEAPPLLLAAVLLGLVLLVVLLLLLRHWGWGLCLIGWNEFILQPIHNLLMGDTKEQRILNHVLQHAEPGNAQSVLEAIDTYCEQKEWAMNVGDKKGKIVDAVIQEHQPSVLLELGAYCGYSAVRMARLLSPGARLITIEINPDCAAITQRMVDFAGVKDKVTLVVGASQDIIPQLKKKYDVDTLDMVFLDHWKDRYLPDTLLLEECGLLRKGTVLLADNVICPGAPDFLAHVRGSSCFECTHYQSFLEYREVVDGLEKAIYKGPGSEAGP

[11] = molecular target: Guanidinoacetate N-methyltransferase (Homo sapiens) (UniProt Q14353); assay: as above; settings: activity change, negative = inhibition: at 57.3 µM (top of the series)
[12] = molecular target: Nicotinamide N-methyltransferase (Homo sapiens) (UniProt P40261); assay: as above; settings: MTase-Glo luminescence, SAH detection, recombinant enzyme; measured here: NNMT max response; stronger effect = lower value
Sequence of Nicotinamide N-methyltransferase (Homo sapiens) (P40261 whole entry, looked up): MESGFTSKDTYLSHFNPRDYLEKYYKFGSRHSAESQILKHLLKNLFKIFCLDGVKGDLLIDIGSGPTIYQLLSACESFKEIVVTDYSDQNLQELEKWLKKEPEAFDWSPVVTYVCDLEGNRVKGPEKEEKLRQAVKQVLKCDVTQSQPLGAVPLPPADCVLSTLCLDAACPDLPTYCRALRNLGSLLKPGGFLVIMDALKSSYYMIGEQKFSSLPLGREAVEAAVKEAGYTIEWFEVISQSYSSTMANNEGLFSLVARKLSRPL

[13] = molecular target: Phenylethanolamine N-methyltransferase (Homo sapiens) (UniProt P11086); assay: as above; settings: MTase-Glo luminescence, SAH detection, recombinant enzyme; measured here: PNMT max response; stronger effect = lower value
Sequence of Phenylethanolamine N-methyltransferase (Homo sapiens) (P11086 whole entry, looked up): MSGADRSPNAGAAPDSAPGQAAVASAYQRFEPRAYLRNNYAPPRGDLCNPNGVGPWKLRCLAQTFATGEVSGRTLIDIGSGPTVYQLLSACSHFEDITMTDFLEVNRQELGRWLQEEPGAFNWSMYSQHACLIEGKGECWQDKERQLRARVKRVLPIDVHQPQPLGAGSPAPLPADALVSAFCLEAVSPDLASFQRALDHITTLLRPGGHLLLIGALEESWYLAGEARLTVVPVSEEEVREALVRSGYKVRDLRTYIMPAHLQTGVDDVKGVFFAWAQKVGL

Question: For `O=C(Nc1ccc(Oc2ccnc3[nH]ccc23)c(F)c1)c1cccn(-c2ccc(F)cc2)c1=O`, which Potency [1] is on record?
Answer: 1.9 µM (active)

Question: And the Potency [2]?
Answer: 16.6 µM (active)

Question: What about the Potency [3] of the same molecule?
Answer: inactive

Question: And the Potency [4]?
Answer: inactive

Question: What about the Potency [5] of the same molecule?
Answer: inactive

Question: What about the Potency [6] of the same molecule?
Answer: inactive

Question: For `CCS(=O)(=O)Nc1ccc2[nH]c(O)c(C(=Nc3ccc(CN4CCCCC4)cc3)c3ccccc3)c2c1`, which Potency [2] is on record?
Answer: 0.148 µM (active)

Question: And the Potency [7]?
Answer: 29.5 nM (active)

Question: And the Potency [8]?
Answer: 2 µM (active)

Question: What about the Potency [3] of the same molecule?
Answer: inactive

Question: And the Potency [4]?
Answer: inactive

Question: Which Potency [2] does the source give for `CN(C)c1ccc(C(=O)NCCCCCCC(=O)NO)cc1` here?
Answer: 0.525 µM (active)

Question: What about the Potency [7] of the same molecule?
Answer: 934 nM (active)

Question: What about the Potency [8] of the same molecule?
Answer: inactive

Question: And the Potency [9]?
Answer: inactive

Question: And the Potency [3]?
Answer: inactive

Question: And the Potency [4]?
Answer: inactive

Question: Which Potency [2] does the source give for `c1cc(N[C@@H]2CCNC2)nc(-c2cnc3ccc(-c4cn[nH]c4)cn23)c1` here?
Answer: 2.63 µM (active)

Question: And the Potency [7]?
Answer: 934 nM (active)

Question: And the activity [10]?
Answer: -4.23%

Question: And the Potency [11]?
Answer: inactive

Question: And the activity [12]?
Answer: -7.42%

Question: And the activity [13]?
Answer: -12.3%

Question: And the Potency [3]?
Answer: inactive

Question: And the Potency [4]?
Answer: 25.5 µM (active)

Question: And the Potency [5]?
Answer: inactive

Question: Which results are given for `C[N+](C)([O-])CCNc1ccc(NCC[N+](C)(C)[O-])c2c1C(=O)c1c(O)ccc(O)c1C2=O`?
Answer: Potency [2]: 0.0525 µM (active); Potency [7]: 37.2 nM (active); Potency [3]: inactive; Potency [4]: inactive

Question: What does the source list for `COc1cc(O)c2c(c1)C1OC1C[C@H](O)[C@H](O)C(=O)C=CC[C@H](C)OC2=O` (stereo partly drawn)?
Answer: Potency [2]: 3.72 µM (active); Potency [7]: 3320 nM (active); Potency [3]: inactive; Potency [4]: inactive

Question: Which Potency [2] does the source give for `CC(=O)SCC(Cc1ccccc1)C(=O)NCC(=O)OCc1ccccc1` (stereo not drawn) here?
Answer: inactive

Question: What about the Potency [7] of the same molecule?
Answer: inactive

Question: And the Potency [3]?
Answer: inactive

Question: What about the Potency [4] of the same molecule?
Answer: inactive

Question: For `O=C(CCCCCCC(=O)Nc1cccnc1)NO`, which Potency [2] is on record?
Answer: 4.17 µM (active)

Question: And the Potency [7]?
Answer: 3320 nM (active)

Question: And the Potency [3]?
Answer: inactive

Question: What about the Potency [4] of the same molecule?
Answer: inactive

Question: Which results are given for `C[C@@H]1C(=O)O[C@H]2CC34[C@H]5C[C@@H](C(C)(C)C)C36[C@H](OC(=O)[C@@H]6O)O[C@@]4(C(=O)O5)[C@]21O` (stereo partly drawn)?
Answer: Potency [2]: inactive; Potency [7]: inactive; Potency [3]: inactive; Potency [4]: inactive

Question: For `NC(=NCCCCCCN=C(N)N=C(N)Nc1ccc(Cl)cc1)N=C(N)Nc1ccc(Cl)cc1`, which Potency [2] is on record?
Answer: 4.17 µM (active)

Question: And the Potency [7]?
Answer: 5250 nM (active)

Question: And the Potency [3]?
Answer: inactive

Question: What about the Potency [4] of the same molecule?
Answer: inactive

Question: Which Potency [2] does the source give for `COc1ccc([C@@H]2CNC(=O)C2)cc1OC1CCCC1` here?
Answer: inactive

Question: And the Potency [7]?
Answer: inactive

Question: And the Potency [3]?
Answer: inactive

Question: What about the Potency [4] of the same molecule?
Answer: inactive

Question: For `C[C@H](CCC(=O)O)[C@H]1CCC2C3C[C@H](O)[C@@H]4C[C@H](O)CC[C@]4(C)C3CC[C@@]21C` (stereo partly drawn), which Potency [2] is on record?
Answer: inactive

Question: What about the Potency [7] of the same molecule?
Answer: inactive

Question: And the Potency [3]?
Answer: inactive

Question: What about the Potency [4] of the same molecule?
Answer: inactive

Question: For `CCn1c(=O)c2c(nc(C=Cc3ccc(OC)c(OC)c3)n2C)n(CC)c1=O`, which Potency [2] is on record?
Answer: inactive

Question: What about the Potency [7] of the same molecule?
Answer: inactive

Question: And the Potency [3]?
Answer: inactive

Question: And the Potency [4]?
Answer: inactive

Question: Which results are given for `C#Cc1cccc(Nc2ncnc3cc(OCCOC)c(OCCO)cc23)c1`?
Answer: Potency [2]: 14.8 µM (active); Potency [7]: 13200 nM (active); Potency [3]: inactive; Potency [4]: inactive

Question: For `N#Cc1cc(NC(=O)Nc2nnc(-c3ccncc3)s2)ccc1-c1cn[nH]c1`, which Potency [2] is on record?
Answer: inactive

Question: And the Potency [7]?
Answer: inactive

Question: What about the Potency [3] of the same molecule?
Answer: inactive

Question: What about the Potency [4] of the same molecule?
Answer: inactive

Question: Which Potency [2] does the source give for `O=C(O)CCCCC(CCSCc1ccccc1)SCc1ccccc1` (stereo not drawn) here?
Answer: inactive

Question: And the Potency [7]?
Answer: inactive

Question: And the Potency [3]?
Answer: inactive

Question: What about the Potency [4] of the same molecule?
Answer: 20.2 µM (active)

Question: For `O=C(O)CCCCCC(=O)NN=C1CCCC1`, which Potency [2] is on record?
Answer: inactive

Question: And the Potency [7]?
Answer: inactive

Question: And the Potency [3]?
Answer: inactive

Question: And the Potency [4]?
Answer: inactive

Question: Which results are given for `Cc1cc(Nc2ncc3c(n2)N(C)C(=O)N(c2cc(NC(=O)c4cccc(C(F)(F)F)c4)ccc2C)C3)n(C)n1`?
Answer: Potency [2]: 0.132 µM (active); Potency [7]: 132 nM (active); Potency [3]: inactive; Potency [4]: inactive

Question: What does the source list for `C=CC(=O)N1CCc2ccc(-n3c(=O)ccc4cnc5ccc(-c6cnn(C)c6)cc5c43)cc21`?
Answer: Potency [2]: 0.363 µM (active); Potency [7]: 323 nM (active); Potency [3]: inactive; Potency [4]: inactive

Question: For `NC(=O)Nc1cc(-c2ccc(CN3CCOCC3)cc2)sc1C(N)=O`, which Potency [2] is on record?
Answer: 0.662 µM (active)

Question: What about the Potency [7] of the same molecule?
Answer: 372 nM (active)

Question: What about the Potency [3] of the same molecule?
Answer: inactive

Question: What about the Potency [4] of the same molecule?
Answer: inactive

Question: For `CC(=O)O[C@H]1C[C@@H]2CC[C@H]3[C@H]4C[C@H]([N+]5(C)CCCCC5)[C@@H](OC(C)=O)[C@@]4(C)CC[C@@H]3[C@@]2(C)C[C@H]1[N+]1(C)CCCCC1`, which Potency [2] is on record?
Answer: inactive

Question: What about the Potency [7] of the same molecule?
Answer: inactive

Question: And the Potency [3]?
Answer: inactive

Question: And the Potency [4]?
Answer: inactive

Question: For `N#Cc1c(NC(=O)c2cccc3ccccc23)sc2c1CCCC2`, which Potency [2] is on record?
Answer: 0.263 µM (active)

Question: What about the Potency [7] of the same molecule?
Answer: 263 nM (active)

Question: And the Potency [3]?
Answer: inactive

Question: What about the Potency [4] of the same molecule?
Answer: inactive

Question: Which Potency [2] does the source give for `O=C(CN1C(=O)C2(CCCC2)NC[C@H]1c1cc(F)cc(F)c1)Nc1ccc2c(c1)C[C@@]1(C2)C(=O)Nc2ncccc21` here?
Answer: inactive

Question: And the Potency [7]?
Answer: inactive

Question: What about the Potency [3] of the same molecule?
Answer: inactive

Question: What about the Potency [4] of the same molecule?
Answer: inactive

Question: With `COc1cc([C@@H]2c3cc4c(cc3[C@H](O)[C@H]3COC(=O)[C@@H]23)OCO4)cc(OC)c1OC` as the molecule, how does the Potency [2] read?
Answer: 0.662 µM (active)

Question: What about the Potency [7] of the same molecule?
Answer: 417 nM (active)

Question: What about the Potency [3] of the same molecule?
Answer: inactive

Question: And the Potency [4]?
Answer: inactive

Question: What does the source list for `CN(C)c1ccc2cc(C(=O)N[C@@H](CCCN=C(N)CCl)C(=O)NCc3ccccc3)ccc2c1`?
Answer: Potency [2]: inactive; Potency [7]: inactive; Potency [3]: inactive; Potency [4]: inactive

Question: With `CC(N[C@H]1CCCC[C@H]1NC(=O)c1ccc(Cl)cc1)c1cccc2ccccc12` (stereo partly drawn) as the molecule, how does the Potency [2] read?
Answer: 6.61 µM (active)

Question: And the Potency [7]?
Answer: 6610 nM (active)

Question: And the Potency [3]?
Answer: inactive

Question: What about the Potency [4] of the same molecule?
Answer: inactive

Question: Which Potency [2] does the source give for `CCCNS(=O)(=O)Nc1ncnc(OCCOc2ncc(Br)cn2)c1-c1ccc(Br)cc1` here?
Answer: 18.6 µM (active)

Question: And the Potency [7]?
Answer: 16600 nM (active)

Question: And the Potency [3]?
Answer: inactive

Question: What about the Potency [4] of the same molecule?
Answer: inactive
